hERG WT inh: KCNH2 (human, wildtype) channel inhibition; U2OS, BacMam KCNH2, thallium flux FluxOr; active compounds read low; 340,000 compounds, 0.37% hits; activity change, % at 1.84 µM; Q12809;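 active = maximum activity change below -70%; inconclusive = maximum activity change between -70% and -50%; inactive = maximum activity change above -50%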
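U2OS cells transduced with wild-type KCNH2 virus are loaded with FluxOr dye for 45 min, and thallium flux is measured in kinetic reads before and after stimulation buffer. Rate constants are normalized to DMSO controls.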
RXFP1 agonist: agonists of human relaxin receptor RXFP1 | Q9HBX9 | HEK293T-RXFP1 cAMP TR-FRET, 30 min; response scale: percent of porcine relaxin response, buffer zero | Potency, µM (doses to about 57.5 µM), without a hit: at the highest dose activation, actives largely listed as activators | 370,000 compounds, 0.3% hits | AID 2676; active = well fitted activation curve with a large enough effect; inconclusive = small, poorly fitted or top-dose-only effect; note: potency is the fitted concentration of half-maximal effect; nearly all actives have a fitted effect of over 60% in size
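HEK293T cells stably expressing RXFP1 were pretreated with the PDE4 inhibitor Ro 20174, exposed to compounds for 30 min at 37C, lysed, and cAMP was read by TR-FRET. Data normalized to buffer (basal) and 29 nM porcine relaxin (100%).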
Akt phos inh: Akt phosphorylation inhibition; Neuro2A IGF-stimulated pAkt S473 HTRF, 20 min; active compounds read low; activity change, % for hits at 50 µM; 360,000 compounds, 0.32% hits; AID 651550; in the data active = activity change below about -80%; inconclusive = mostly about -51% to -80%
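Single-point screen (50 µM final compound) in Neuro2A cells stimulated 20 min with 6 nM IGF at 37 deg C. After lysis, Ser473-phosphorylated Akt read by HTRF (ex 330 nm, em 615/665 nm) as the 665/615 ratio.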
RXFP1 antag: RXFP1 (human) relaxin receptor antagonism; Q9HBX9; HEK293-RXFP1, relaxin-stimulated cAMP HTRF, 30 min; active compounds read low; activity change, negative = inhibition, % at 57.5 µM; 350,000 compounds, 0.59% hits;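 active = activity change of -60% or lower, but not beyond a set lower limit; inconclusive = change between -60% and -40%, or beyond the set limit; inactive = change above -40%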
KCNH2 3.1 block: blocks the human KCNH2 3.1 channel isoform | activity change, % (tested at about 1.8 µM) | U2OS KCNH2 3.1, thallium flux FluxOr; active compounds read low | 340,000 compounds, 0.95% hits;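 active = maximum activity change below -70%; inconclusive = maximum activity change from -70% to -50%; inactive = maximum activity change above -50%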;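 note: thallium influx rate constant from kinetic fluorescence after stimulation buffer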
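Steps: virus added to U2OS suspension (4 h, RT, dark); medium with 10% FBS added, cells plated, 37 C overnight; FluxOr/Red40 loading buffer 45 min RT; stimulation buffer, 2 min kinetic read; rate constant normalized.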
* = called active by the depositor; i = inactive; ? = inconclusive; . = not tested or not shown; ! = not active in a repeat. Only some compounds are listed: those with a hit (about 1.7% of all), similar ones and a draw of the others. % is set by controls: 0 for no effect and ±100 for the full control effect.

SMILES | hERG WT inh | RXFP1 agonist | Akt phos inh | RXFP1 antag | KCNH2 3.1 block
CC1(C)O[C@@H]2[C@H](O1)[C@@H](CO)O[C@H]2n1cnc2c(N)ncnc21 | -1 | 3% | i | . | 11
COc1ccc(/C=C(\NC(=O)c2ccc([N+](=O)[O-])cc2)C(=O)NCCCn2ccnc2)cc1 | -111* | 2% | i | 4 | -35
CCCCn1c(/C=N/Nc2nc3ccccc3[nH]2)nc2ccccc21 | -73* | 1% | i | -4 | -44
CCC1CCCCN1S(=O)(=O)c1ccc(C(=O)Nc2nnc(-c3cccs3)o2)cc1 (stereo not drawn) | -2 | 1% | i | -73* | -5
COc1ccc(C(=O)O)cc1NC(=S)NC(=O)C(c1ccccc1)c1ccccc1 | 5 | 3% | i | -116* | 24
CN1CCN(C(=O)/C=C/c2ccc3c(c2)OCO3)CC1 | 0 | 2% | i | 5 | 18
CCc1ccc2c(c1)Sc1ccccc1CC2N1CCN(C)CC1 (stereo not drawn) | ? | . | i | ? | -96*
CCOC(=O)CS(=O)(=O)c1nc(-c2ccc(F)cc2)cc(C(F)(F)F)n1 | -5 | 0% | i | -80* | 4
Cc1ccccc1NC(=O)c1c(C)[nH]c(=S)c(C#N)c1-c1ccc(Cl)cc1 | -5 | 8% | i | -18 | -5
CCOc1cccc(-c2c(C(=O)N/N=C/c3ccsc3)nnn2-c2nonc2N)c1 | 9 | 0% | i | -61* | 9
CC(NC(=O)c1ccccc1NC(=O)c1ccco1)C(=O)O (stereo not drawn) | -11 | -2% | i | -1 | 8
O=C1CCCC(O)=C1Sc1cc(Cl)c(Cl)cc1Cl | 1 | . | i | 3 | 11
O=C(Nc1ccc(CN2CCOCC2)cc1)c1ccc(-c2ccc(Cl)cc2Cl)o1 | 0 | 4% | i | 4 | -87*
O=C(NCC(=O)N1CCN(C(=O)c2ccco2)CC1)c1ccccc1 | 0 | 0% | i | -2 | -16
Cc1ccc(NC(=O)C2CCN(C(=O)c3ccco3)CC2)cc1 | -20 | 3% | i | 1 | -85*
Cc1nc2cccnc2n1-c1cccc(C(=O)N2CCN(c3ccc(Cl)cc3)CC2)c1 | . | 14% | . | ? | .
COCCCn1c(-c2ccccc2)nc2ccccc2c1=O | 6 | 2% | -121%* | -11 | 5
O=C(NCCC1=CCCCC1)C(=O)NCc1ccncc1 | -18 | -1% | i | -9 | 11
CCCN(CC1CC1)C(=O)COc1ccccc1C(=O)NCc1ccccc1 | -2 | 0% | -110%* | 2 | 1
CCC(=O)Nc1cccc(C(=O)/C=C/c2ccc(F)cc2)c1 | -8 | 1% | i | -20 | -36
COc1ccccc1NS(=O)(=O)c1cccc(NC(=O)Nc2ccccc2)c1 | 7 | -1% | i | . | -4
CC1(C)CC(=O)C2=C(C1)N=C1SCCC(=O)N1C2c1ccccc1 (stereo not drawn) | -12 | 1% | i | -4 | -71*
COc1cc(C(=O)Nc2ccc3nn(-c4ccc(F)cc4)nc3c2)cc(OC)c1OC | . | 12% | . | . | .
CCOc1ccc(CN2CCCC(CNC(=O)c3ccc(F)cc3)C2)cc1CO (stereo not drawn) | . | 3% | i | 1 | -101*
Cc1cccc(C)c1NC(=O)CN(C)C(=O)CCc1nc2sc3c(c2c(=O)[nH]1)CCCC3 | 0 | 2% | i | -6 | 20
N#CC1(NC(=O)COC(=O)c2ncc(Cl)c(Cl)c2Cl)CCCCC1 | -2 | 4% | i | -3 | -73*
Cc1ccc(NC(=O)COc2ccc(/C=C3/SC(=Nc4ccccc4)N(Cc4cccnc4)C3=O)cc2)cc1 | -2 | 0% | -106%* | -4 | 22
O=S(=O)(Nc1cccc(-c2ccc(N3CCCCCC3)nn2)c1)c1ccc(F)cc1 | 3 | 2% | i | -76*! | -8
COC(=O)Cc1[nH]nc2c1C1(CCSCC1)C(C#N)=C(N)O2 | -22 | 0% | i | 23 | -26
COc1ccc(Cl)cc1Cn1c(C)c(C(=O)NCc2ccc(C#N)cc2)sc1=O | . | . | i | . | .
